# About 83,000 compounds went through this panel and 20% of them were active in at least one assay; those are over-represented in the sample as a whole.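 Results are percent growth after 48 hours of single-concentration exposure. 100 means growth as in untreated cells, lower positive values show inhibition; negative values down to -100 show cell death.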 Activity calls are given as the source filed them. The calls were made as follows: active = growth percent below 10; inactive = the rest.
# System: K-562 leukemia
# Experiment: NCI-60 one-dose screen, 48 h (100 = growth as untreated, 0 = no growth, -100 = all killed)
# Details: 10 µM unless noted
row,SMILES,growth
1,COc1cc(NCCCN=C(N)N)c2ncccc2c1,93.7% (inactive)
2,ClCCN(CCCl)c1nc(Cl)c(C2CC(c3ccccc3)=NN2c2cc(Cl)cc(Cl)c2)s1 (stereo unspecified),99.1% (inactive)
3,CCCCCCCC(=O)OCC(=O)[C@]1(O)Cc2c(O)c3c(c(O)c2[C@@H](OC2CC(N)C(O)C(C)O2)C1)C(=O)c1c(OC)cccc1C3=O (stereo partly specified),-86.7% (active)
4,COC[C@@H]1C[C@@]2(C)[C@@H](CC[C@@H]3[C@@H]2CC[C@@]2(C)[C@H]3CC[C@]2(C)O)CC1=O,85.8% (inactive)
5,C[C@]12CC[C@@H]3c4ccc(Oc5nc(N6CC6)nc(N6CC6)n5)cc4CC[C@H]3[C@@H]1CCC2=O,18% (inactive)
6,O=C1OCC2=C1C(c1ccccc1)c1cc3c(cc1N2)OCO3 (stereo unspecified),14.5% (inactive)
7,CCC1(C)CC(CCNCc2ccccc2O)(c2ccc(C)cc2)CCO1 (stereo unspecified),101% (inactive)
8,ClCCN(CCCl)Cc1ccc(Nc2ccnc3cc(Cl)ccc23)cc1,35.6% (inactive)
9,c1ccc(Nc2nc(-c3ccccc3)c[se]2)cc1,80.1% (inactive)
10,CCN(CC)CCOC(=O)C(OC(C)C)(c1ccccc1)c1ccccc1,97.3% (inactive)
11,CCCc1cc(O)c2c3c(c(=O)oc2c1)CN(C)CC3,12% (inactive)
12,ClCCN(CCCl)c1ccc(/C=N/Nc2ncnc3nc[nH]c23)cc1,61.2% (inactive)
13,CCC1(C(C)C)C(=O)NC(=S)NC1=O,107% (inactive)
14,CC(C)(N)Cc1ccccc1,92.8% (inactive)
15,CC1(C)N=C(N)N=C(N)N1c1cccc(CCCCc2ccc(Cl)c(S(=O)(=O)F)c2)c1,16.4% (inactive)
16,COc1cc(C=C2c3ccccc3C(=O)c3ccccc32)ccc1OCCCCOc1cc2c(cc1OC)C(=O)N1CCCC1C=N2 (stereo unspecified),-15.4% (active)
17,C[CH2][Sn]([Cl])([Cl])[CH2]C.Oc1ccccc1C=NCCN=Cc1ccccc1O,84.2% (inactive)
18,COc1ccc(O)c(CNC(=O)CN2CCCC2=O)c1,99.4% (inactive)
19,CCOC(=O)C(Cc1ccc(N(CCCl)CCCl)cc1)NC(=O)C(CC(C)C)NC(C)=O (stereo unspecified),12.6% (inactive)

row,SMILES,growth
1,C[C@]12CC[C@H]3[C@@H](CC[C@]4(O)C[C@@H](O[C@@H]5O[C@H](CO)[C@@H](O[C@@H]6OC[C@@H](O)[C@H](O)[C@H]6O)[C@H](O)[C@H]5O)CC[C@]34C=O)[C@@]1(O)CC[C@@H]2C1=CC(=O)OC1,4.28% (active)
2,Clc1ccc2nnnn2n1,-11.3% (active)
3,CC1(C)N=C(N)N=C(N)N1c1ccc(CCCCc2ccc(Cl)c(S(=O)(=O)F)c2)c(Cl)c1,9.3% (active)
4,CC(=O)[O][Hg][c]1c(N)c(C)cc(C)c1F,5.95% (active)
5,O=C(NCCN1CC1)C(=O)NCCN1CC1,87.9% (inactive)
6,[Au+].[N-]=C=O.c1ccc(CN2[CH-]N(Cc3ccccc3)C(c3ccccc3)=C2c2ccccc2)cc1,20.8% (inactive)
7,O=C(O)CNC(=O)C(Cl)(Cl)Cl,108% (inactive)
8,N#C[Se]Cc1cc(-c2ccccc2)n(-c2ccc(S(N)(=O)=O)cc2)n1,4.33% (active)
9,CCCCCC1(CCBr)C(=O)NC(=O)NC1=O,94.1% (inactive)
10,O=C(O)C(O)C(O)C1[O][Sb]([c]2ccc([N+](=O)[O-])cc2)[O]C1CO (stereo unspecified),99.6% (inactive)
11,O=Cc1cn(Cc2ccc(Cl)cc2)c2ccccc12,40.5% (inactive)
12,COc1cc(NC(C)CCCNC2CN3CCC2CC3)c2ncccc2c1 (stereo unspecified),22.8% (inactive)
13,Cc1ccc(C(=O)NCCCOc2ccc(N)cc2Cl)cc1S(=O)(=O)F,91.9% (inactive)
14,CC(=O)OCC1O[C@@H]([S-])C(OC(C)=O)[C@H](OC(C)=O)[C@@H]1OC(C)=O.[Au+].c1ccc(CN2[CH-]N(Cc3ccccc3)C(c3ccccc3)=C2c2ccccc2)cc1,1.59% (active)
15,O=C(Nc1ccc(Cl)cc1)Nc1nccs1,15.1% (inactive)
16,Clc1ccc(COC(Cn2ccnc2)c2ccc(Cl)cc2Cl)cc1 (stereo unspecified),-4.49% (active)
17,CC1CCCC(C[N+](C)(C)C)C1=O (stereo unspecified),88.3% (inactive)
18,CC(=O)/C=C/c1ccc2c(c1)OCO2,106% (inactive)
19,O=C(O)c1ccc([S-])cc1.[Au+].c1ccc(CN2[CH-]N(Cc3ccccc3)C(c3ccccc3)=C2c2ccccc2)cc1,-16.9% (active)

# System: MALME-3M melanoma
# Experiment: as above
# Details: 10 µM unless noted
row,SMILES,growth
1,COc1cc(NCCCN=C(N)N)c2ncccc2c1,21.1% (inactive)
2,ClCCN(CCCl)c1nc(Cl)c(C2CC(c3ccccc3)=NN2c2cc(Cl)cc(Cl)c2)s1 (stereo unspecified),103% (inactive)
3,CCCCCCCC(=O)OCC(=O)[C@]1(O)Cc2c(O)c3c(c(O)c2[C@@H](OC2CC(N)C(O)C(C)O2)C1)C(=O)c1c(OC)cccc1C3=O (stereo partly specified),-70.7% (active)
4,COC[C@@H]1C[C@@]2(C)[C@@H](CC[C@@H]3[C@@H]2CC[C@@]2(C)[C@H]3CC[C@]2(C)O)CC1=O,96.4% (inactive)
5,C[C@]12CC[C@@H]3c4ccc(Oc5nc(N6CC6)nc(N6CC6)n5)cc4CC[C@H]3[C@@H]1CCC2=O,65.4% (inactive)
6,O=C1OCC2=C1C(c1ccccc1)c1cc3c(cc1N2)OCO3 (stereo unspecified),58% (inactive)
7,CCC1(C)CC(CCNCc2ccccc2O)(c2ccc(C)cc2)CCO1 (stereo unspecified),109% (inactive)
8,ClCCN(CCCl)Cc1ccc(Nc2ccnc3cc(Cl)ccc23)cc1,57.4% (inactive)
9,c1ccc(Nc2nc(-c3ccccc3)c[se]2)cc1,78.6% (inactive)
10,CCN(CC)CCOC(=O)C(OC(C)C)(c1ccccc1)c1ccccc1,101% (inactive)
11,CCCc1cc(O)c2c3c(c(=O)oc2c1)CN(C)CC3,-1.24% (active)
12,ClCCN(CCCl)c1ccc(/C=N/Nc2ncnc3nc[nH]c23)cc1,106% (inactive)
13,CCC1(C(C)C)C(=O)NC(=S)NC1=O,111% (inactive)
14,CC(C)(N)Cc1ccccc1,112% (inactive)
15,CC1(C)N=C(N)N=C(N)N1c1cccc(CCCCc2ccc(Cl)c(S(=O)(=O)F)c2)c1,56% (inactive)
16,COc1cc(C=C2c3ccccc3C(=O)c3ccccc32)ccc1OCCCCOc1cc2c(cc1OC)C(=O)N1CCCC1C=N2 (stereo unspecified),-28.8% (active)
17,C[CH2][Sn]([Cl])([Cl])[CH2]C.Oc1ccccc1C=NCCN=Cc1ccccc1O,95.6% (inactive)
18,COc1ccc(O)c(CNC(=O)CN2CCCC2=O)c1,96.6% (inactive)
19,CCOC(=O)C(Cc1ccc(N(CCCl)CCCl)cc1)NC(=O)C(CC(C)C)NC(C)=O (stereo unspecified),-33% (active)

row,SMILES,growth
1,C[C@]12CC[C@H]3[C@@H](CC[C@]4(O)C[C@@H](O[C@@H]5O[C@H](CO)[C@@H](O[C@@H]6OC[C@@H](O)[C@H](O)[C@H]6O)[C@H](O)[C@H]5O)CC[C@]34C=O)[C@@]1(O)CC[C@@H]2C1=CC(=O)OC1,-25% (active)
2,Clc1ccc2nnnn2n1,66.2% (inactive)
3,CC1(C)N=C(N)N=C(N)N1c1ccc(CCCCc2ccc(Cl)c(S(=O)(=O)F)c2)c(Cl)c1,17.4% (inactive)
4,CC(=O)[O][Hg][c]1c(N)c(C)cc(C)c1F,-72.4% (active)
5,O=C(NCCN1CC1)C(=O)NCCN1CC1,103% (inactive)
6,[Au+].[N-]=C=O.c1ccc(CN2[CH-]N(Cc3ccccc3)C(c3ccccc3)=C2c2ccccc2)cc1,70% (inactive)
7,O=C(O)CNC(=O)C(Cl)(Cl)Cl,97.6% (inactive)
8,N#C[Se]Cc1cc(-c2ccccc2)n(-c2ccc(S(N)(=O)=O)cc2)n1,-47% (active)
9,CCCCCC1(CCBr)C(=O)NC(=O)NC1=O,108% (inactive)
10,O=C(O)C(O)C(O)C1[O][Sb]([c]2ccc([N+](=O)[O-])cc2)[O]C1CO (stereo unspecified),116% (inactive)
11,O=Cc1cn(Cc2ccc(Cl)cc2)c2ccccc12,96.5% (inactive)
12,COc1cc(NC(C)CCCNC2CN3CCC2CC3)c2ncccc2c1 (stereo unspecified),81.3% (inactive)
13,Cc1ccc(C(=O)NCCCOc2ccc(N)cc2Cl)cc1S(=O)(=O)F,87.6% (inactive)
14,CC(=O)OCC1O[C@@H]([S-])C(OC(C)=O)[C@H](OC(C)=O)[C@@H]1OC(C)=O.[Au+].c1ccc(CN2[CH-]N(Cc3ccccc3)C(c3ccccc3)=C2c2ccccc2)cc1,-30.2% (active)
15,O=C(Nc1ccc(Cl)cc1)Nc1nccs1,45.2% (inactive)
16,Clc1ccc(COC(Cn2ccnc2)c2ccc(Cl)cc2Cl)cc1 (stereo unspecified),42.9% (inactive)
17,CC1CCCC(C[N+](C)(C)C)C1=O (stereo unspecified),76.5% (inactive)
18,CC(=O)/C=C/c1ccc2c(c1)OCO2,92% (inactive)
19,O=C(O)c1ccc([S-])cc1.[Au+].c1ccc(CN2[CH-]N(Cc3ccccc3)C(c3ccccc3)=C2c2ccccc2)cc1,-68.6% (active)

# — PubChem BioAssay (NCI)
